An excerpt weighted towards active compounds, which were near 7.4% of everything screened.
NPC1 prom act: qHTS Assay for NPC1 Promoter Activators; Huh7 NPC1 promoter luciferase reporter, 24 h; AID 485313, 2010; actives 2.4% (n = 320,000); Potency, µM (series often up to 9.22 µM), inactives show at the top dose activation, most hits filed as activators; also: % of control where 0% means no effect; nearly all actives have a fitted effect of over 60% in size
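Huh7 reporter cells (NPC1 promoter driving luciferase) are dosed with compound for 24 h at 37 °C, 5% CO2; luciferase detection reagent is then added and luminescence measured after 10 min at ambient temperature.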
SMN2 splice up: qHTS Assay for Enhancers of SMN2 Splice Variant Expression. HEK293 SMN2-luciferase splicing reporter, luminescence, 30-36 h. Potency, µM (highest dose often 46.1 µM), inactives show at the highest dose activity change, positive = activation, usual class: activators. actives 2.8% (n = 210,000); also: % of control where 0% means no effect; nearly all actives have a fitted effect of over 55% in size
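HEK293 cells carry an SMN2 minigene-luciferase reporter in which exon 7 inclusion puts luciferase in frame. Cells were seeded at 2000 cells/well, attached for 10-12 hours, then exposed to compounds for 30-36 hours at 37C before ONE-Glo luminescence.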
ELG1 genotoxic: qHTS screen for small molecules that induce genotoxicity in human embryonic kidney (HEK293T) cells expressing luciferase-tagged ELG1. actives 1.3% (n = 330,000). Potency, µM (highest dose often 46 µM), without a hit: top-dose activity change, positive = activation, usual class: activators. HEK293T ELG1-luciferase reporter, luminescence, 16 h; also: % of control where 0% means no effect; nearly all actives have a fitted effect of over 60% in size
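Step 1: seed 2,000 HEK293T ELG1-luciferase cells per well. Step 2: add compound or DMSO, incubate 16 hr at 37 °C. Step 3: ONE-Glo, 30 min at room temperature, read luminescence.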
Rab9 prom act: qHTS Assay for Rab9 Promoter Activators | Huh7 Rab9 promoter-luciferase reporter, luminescence, 24 h | Potency, µM (doses to about 9.22 µM), without a hit: at the top dose activation, negative = inhibition, actives largely listed as activators | actives 2.8% (n = 320,000); also: % of control where 0% means no effect; nearly all actives have a fitted effect of over 60% in size
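Luciferase signal after 10 min detection reagent at ambient indicates Rab9 promoter upregulation; stably transfected Huh7 cells were treated 24 h with compound in DMSO at 37 °C, 5% CO2.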
FLuc counter: qHTS profiling assay for firefly luciferase inhibitor/activator using purifed enzyme and Km concentrations of substrates (counterscreen for miR-21 project); purified FLuc, Km substrates, luminescence inhibition; actives 6.9% (n = 360,000); Potency, µM (doses to about 57.5 µM), for inactives: at the highest dose activity change, negative = inhibition, actives largely listed as inhibitors; Luciferin 4-monooxygenase (Photinus pyralis), P08659;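 also: plate controls were vehicle for no effect and reference inhibitor for full effect; nearly all actives have a fitted effect of over 55% in size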
Target sequence (P08659 whole entry, looked up): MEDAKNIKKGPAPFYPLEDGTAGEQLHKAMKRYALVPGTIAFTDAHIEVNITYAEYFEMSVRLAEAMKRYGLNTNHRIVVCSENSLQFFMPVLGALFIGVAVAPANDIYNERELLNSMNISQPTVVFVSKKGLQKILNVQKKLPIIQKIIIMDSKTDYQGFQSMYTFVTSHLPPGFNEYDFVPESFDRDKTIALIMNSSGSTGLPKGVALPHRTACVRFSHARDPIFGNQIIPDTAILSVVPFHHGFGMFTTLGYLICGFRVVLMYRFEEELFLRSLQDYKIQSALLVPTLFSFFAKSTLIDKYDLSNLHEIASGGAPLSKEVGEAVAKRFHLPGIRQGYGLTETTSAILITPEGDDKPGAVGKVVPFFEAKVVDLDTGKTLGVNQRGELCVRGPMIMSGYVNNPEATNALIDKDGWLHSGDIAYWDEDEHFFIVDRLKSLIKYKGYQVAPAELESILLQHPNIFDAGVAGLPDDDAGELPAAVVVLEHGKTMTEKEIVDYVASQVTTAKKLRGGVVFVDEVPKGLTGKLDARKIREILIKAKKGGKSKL
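Purified P. pyralis luciferase (10nM final) with 10uM D-luciferin and 10uM ATP (Km levels) in 50mM Tris acetate pH 7.5, 10mM Mg acetate, 0.01% Tween-20, 0.05% BSA; qHTS 6-point titration, ~60 µM downward; luminescence read.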
p53 reactivator: qHTS assay for re-activators of p53 using a Luc reporter. H1299 p53-A138V BP100-luciferase reporter, luminescence, 24 h. actives 0.063% (n = 320,000). Potency, µM (top dose mostly 92.2 µM), without a hit: at the top dose activity change, positive = activation, hits mostly activators; also: % of control where 0% means no effect; nearly all actives have a fitted effect of over 45% in size
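H1299 (p53-null), stable ts p53-A138V + BP100-Luc; 1000 cells/well, Opti-MEM/10% FBS; cpd 4 pt, 1:5; 24 h, 37 deg C, 5% CO2; detection reagent 10 min RT; luminescence.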
Starred values were filed as active, the others as inactive; ? = inconclusive; . = not tested or not shown; [ ] = dose if it differs, or a comment. Calls follow the shape of the dose curve; as a rule, active = well fitted curve in the direction sought with a large enough effect; inconclusive = small, poorly fitted or top-dose-only effect, or another doubt; inactive = no such curve, though single readings can be large; an effect the other way counts as inactive or inconclusive. Potency is read from the fitted curve at half-maximal effect.

SMILES	NPC1 prom act	SMN2 splice up	ELG1 genotoxic	Rab9 prom act	FLuc counter	p53 reactivator
O=C(CC(SCc1ccco1)c1ccc(O)cc1)c1cccs1 (stereo not given)	7%	-4%	?	17%	?	?
O=C(O)c1cc(N/N=C/c2ccc(-c3ccc(F)cc3)o2)ccc1Cl	?	.	?	?	9.5µM*	?
N#Cc1cc2c(nc1SC1CC(=O)N(c3ccccc3)C1=O)CCC2 (stereo not given)	-11%	-78%	3%	-13%	11µM*	20%
CCN(CC)c1ccc(N=C2C(=O)Nc3ccccc32)cc1	1%	.	-9%	6%	6.7µM*	6%
CC1=NN(C(N)=S)C(=O)C1N=Nc1cccc(C)c1 (stereo not given)	?	.	?	?	?	18%
COc1cc(/C=C2/C(=O)N(c3cccc(Br)c3)N=C2C)cc(OC)c1O	-3%	.	-3%	0%	17µM*	-2%
COc1ccc(/C=C2/C(=O)N(c3ccccc3)N=C2C)cc1OC	-4%	.	11%	-2%	6µM*	6%
CCN(CC)c1cc(C)c2cc(NC(=O)/C=C/c3ccccc3Cl)ccc2n1	.	10%	.	.	2%	.
Cc1c(Cl)cccc1-c1ccc(C(=O)Nc2ccc(F)cc2)o1	.	18%	.	.	?	.
CC(C)CCNC(=O)c1cc(-c2cccnc2)nc2ccc(S(=O)(=O)N3CCC(C)CC3)cc12	.	.	.	.	-2%	.
COc1ccc2oc(=O)c(-c3nnc(-c4ccc(C)cc4)o3)cc2c1	.	-7%	.	.	-9%	.
COc1cc(/C=N/NC(=O)c2ccccn2)ccc1OC(=O)c1ccc(Br)cc1	?	.	?	24%	-8%	7%
Cc1ccc2nc(/C(C#N)=C\c3ccc(N4CCOCC4)o3)[nH]c2c1	2.2µM*	4µM*	?	1.8µM*	0.43µM*	?
CC(O)CNc1ncnc2cc(-c3ccc(F)cc3)sc12 (stereo not given)	?	.	?	?	11µM*	15%
CNC(=O)c1sc2nc(-c3ccc(OC)cc3)cn2c1C	1.6µM*	.	2.1µM*	0.89µM*	3.4µM*	?
O=C(NNc1nc2c(F)cccc2s1)C1=COCCO1	0%	3%	1%	3%	1%	1%
CCC(=O)N1c2ccccc2CC1C(=O)NCCCN1CCN(c2cc(C)ccc2C)CC1 (stereo not given)	.	.	.	.	-3%	.
CCCCNC(=O)CCC(=O)Nc1ccc2nc(N3CCCCC3)cc(C)c2c1	?	7.1µM*	9%	?	15µM*	?
COc1cccc(/C=N/Nc2ccc([N+](=O)[O-])cn2)c1O	-23%	.	2.6µM*	-25%	0.76µM*	29%
CN(CC(=O)Nc1cccc(F)c1)C(=O)c1ccccc1OCC(=O)Nc1cccc(C(F)(F)F)c1	2%	.	1%	-4%	3%	0%
CCOC(=O)N1CCC(NC(=O)CS(=O)Cc2nc(-c3ccccc3C)oc2C)CC1 (stereo not given)	0%	.	-8%	-8%	1%	-1%
Cc1ccc(C(=O)NC2=NC(c3ccc(C)cc3)CC(=O)N2)cc1 (stereo not given)	.	.	.	.	-5%	.
CCOc1ccc2nc(N3CCN(C(=O)c4ccc(S(=O)(=O)CC)cc4)CC3)sc2c1	.	.	.	.	-4%	.
CCOc1ccc(CCNC(=O)c2ccc(-c3nc(CSc4ccccc4)c(C)o3)cc2)cc1	.	.	.	.	0%	.
Cc1ccc(NC(=O)/C=C/c2ccco2)cc1F	.	.	.	.	5.4µM*	.
SMILES	NPC1 prom act	SMN2 splice up	ELG1 genotoxic	Rab9 prom act	FLuc counter	p53 reactivator
Clc1ccc(C[n+]2csc3ccccc32)cc1	0%	-3%	0%	-7%	6.7µM*	?
Fc1ccc(/C=N/Nc2nc3ccccc3[nH]2)cc1F	?	12%	10%	29%	12µM*	8%
CCOC(=O)c1c(-c2ccc(OC)c(OC)c2)csc1NC(=O)c1ccc(C)cc1	.	-6%	.	.	0%	.
CCOc1ccccc1NC(=O)Cn1c(=O)n(-c2ccc(F)cc2)c(=O)c2c3c(sc21)CN(C(C)=O)CC3	.	29%	.	.	-1%	.
O=C(Oc1ccc(/C=N/NC(=O)c2ccccn2)cc1)c1cccc(Br)c1	4µM*	.	16µM*	3.5µM*	-6%	18%
COc1ccc(-c2csc(NC(=O)Cc3ccccc3F)n2)c(OC)c1	5%	.	1%	11%	?	?
COc1cc(NC(=O)CCc2c(C)nn(-c3ccc(N4CCOCC4)nn3)c2C)cc(OC)c1OC	0%	.	1%[9.26 µM]	8%	-19%	-2%
O=C(Nc1nc2ccccc2[nH]1)c1cc2ccccc2o1	2.2µM*	4.5µM*	2.3µM*	1.1µM*	1.3µM*	25%
CC(=O)NCCC1CCCCN1C(=O)c1cc(COc2cc(C)ccc2C)on1 (stereo not given)	3.5µM*	.	16µM*	2.2µM*	17µM*	?
Cc1ccc(NC(=O)COC(=O)c2ccccc2Nc2ccccc2)cc1	1%	-23%	0%	-2%	5%	-12%
N#Cc1cc2c(nc1SCC(=O)Nc1nccs1)CCCCC2	0.28µM*	1µM*	0.12µM*	0.28µM*	0.67µM*	?
C=CCN1C(=O)/C(=C/c2ccsc2)SC1=S	-2%	-67%	1%	2%	7%	0%
CCOC(=O)Cc1csc(NC(=O)c2ccc3ncsc3c2)n1	-23%	.	3%	24%	15µM*	2%
O=C(ON=C1CCN(S(=O)(=O)c2ccccc2)CC1)c1ccc(F)cc1	-4%	-6%	0%	3%	-15%	-4%
Cc1cccc(NC(=O)Cn2c(=O)n(Cc3ccccc3)c(=O)c3oc4ccccc4c32)c1C	.	.	.	.	2%	.
COc1ccc(OC(=O)c2cccnc2)cc1	-1%	0%	2%	0%	?	0%
CC1CC1C(=O)Nc1ccc(-c2ccccc2)cc1 (stereo not given)	3.2µM*	13µM*	?	2.5µM*	9.5µM*	26%
Cc1ccc(-n2nnc(-c3nccs3)n2)cc1	?	.	0.23µM*	?	0.12µM*	-12%
CCSc1nnc(-c2ccc(OC)cc2)o1	2.8µM*	11µM*	7.1µM*	2.8µM*	7.6µM*	?
CN(C)CCCc1c2ccccc2nc2ccc(Cl)cc12	.	2%[9.22 µM]	.	.	.	.
O=C(CNC(=O)c1cccs1)OCC(=O)c1ccc([N+](=O)[O-])cc1	7%	.	-3%	-5%	0%	2%
O=C1NC(c2ccccc2Br)=N/C1=C\c1ccco1	13%	.	?	?	0.38µM*	22%

Screening results deposited in PubChem BioAssay by National Center for Advancing Translational Sciences (NCATS).
